From PubChem
GLD-1 RNA inh = GLD-1-TGE RNA interaction inhibition (C. elegans); Q17339; purified GLD-1 + fluorescein TGE RNA, fluorescence polarization; inhibition, % at 5.96 µM; actives 0.44% (n = 320,000);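 active = percent inhibition above a per-plate cutoff, the plate mean of test compounds plus 3 SD, cut at about 30% in these data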
MEX-5 binding = C. elegans MEX-5 TCR-2 RNA binding activity | Q9XUB2 | actives 0.38% (n = 300,000) | MEX-5/FITC-TCR2 RNA binding, fluorescence polarization; active compounds read low | activity score (negative = inhibition of binding), % at 10 µM;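 active = inhibition past about -25% in most replicates, and total fluorescence under double the plate's negative control median, limit read from the data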
Target sequence (Q9XUB2 whole entry, looked up): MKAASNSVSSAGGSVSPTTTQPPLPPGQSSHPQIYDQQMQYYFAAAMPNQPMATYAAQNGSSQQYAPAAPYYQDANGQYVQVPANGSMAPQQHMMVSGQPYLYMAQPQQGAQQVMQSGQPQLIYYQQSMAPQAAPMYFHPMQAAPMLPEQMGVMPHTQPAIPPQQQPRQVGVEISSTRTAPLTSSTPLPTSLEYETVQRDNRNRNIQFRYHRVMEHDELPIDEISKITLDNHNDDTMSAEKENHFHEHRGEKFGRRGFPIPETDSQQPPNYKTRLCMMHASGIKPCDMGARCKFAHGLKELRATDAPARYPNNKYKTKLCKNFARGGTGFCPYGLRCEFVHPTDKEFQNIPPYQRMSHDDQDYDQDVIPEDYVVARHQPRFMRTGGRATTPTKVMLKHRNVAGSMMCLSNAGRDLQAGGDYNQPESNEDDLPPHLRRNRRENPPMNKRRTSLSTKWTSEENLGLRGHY
EBV gp42 inh = blocks Epstein-Barr virus glycoprotein 42 binding | actives 0.42% (n = 220,000) | Q1HVG2 | inhibition, % (tested at 21.74 µM) | Fluorescence polarization binding assay, mP read-out; in the data active = inhibition above about 50%
Bcl-xL primary = inhibitors of human Bcl-xL; GST-Bcl-xL / FITC-Bim BH3 peptide fluorescence polarization; inhibition, % at 10.9 µM; actives 0.7% (n = 320,000); AID 2129;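 active = inhibition above the mean of all tested compounds plus 3 SD, cutoff set per campaign, cut at about 30% in these data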;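 also: inhibitors lower millipolarization by displacing the labeled peptide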
MCL1-BIM inh = inhibitors of human MCL1 binding to BIM-BH3 peptide; Q07820; GST-MCL1 / FITC-Bim-BH3 fluorescence polarization; inhibition, % at 10.9 µM; actives 0.68% (n = 320,000);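 active = inhibition above the mean inhibition of all tested compounds plus 3 SD, set per campaign, cut at about 40% in these data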;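 also: higher means more loss of mP so more displacement of Bim peptide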
E coli Lon inh = E. coli protease La inhibition; purified E. coli Lon protease, fluorescence polarization; inhibition, % at 7.94 µM; actives 0.42% (n = 360,000); AID 602123; in the data active = inhibition above about 13%, passing the limit was not always enough
GLD1 RNA confirm = confirmation of C. elegans GLD-1 TGE RNA binding inhibitors | shares compounds with GLD-1 RNA inh | GLD-1/FL-TGE RNA fluorescence polarization, biochemical | inhibition, % at 5.96 µM | actives 10% (n = 550) | AID 2459;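 active = average inhibition across triplicates above the hit cutoff set in the primary screen, cut at about 32% in these data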
Hits are given with their value; n = inactive; x = no result given. Sampled rows, rich in hits. Any-hit rate of the full collection: about 1.5%.

SMILES | GLD-1 RNA inh | MEX-5 binding | EBV gp42 inh | Bcl-xL primary | MCL1-BIM inh | E coli Lon inh | GLD1 RNA confirm
CCCS(=O)(=O)c1c(S(=O)(=O)CCC)c2c(N)cccn2c1C(=O)OC | 35 | n | n | n | n | n | n
CCCN=C1N/C(=C\c2ccco2)C(=O)N1c1ccccc1 | n | n | n | n | n | n | x
CCOC(=O)c1c(C)nc2sc3c(=O)n(-c4ccc(C(C)=O)cc4)cnc3c2c1-c1ccc(OC)cc1 | 43 | n | n | 31 | n | n | n
Fc1ccc(-c2nc3c(Cl)cc(C(F)(F)F)cn3c2Cl)cc1 | 38 | -26 | n | n | n | n | n
CC(=O)c1ccccc1NC(=O)COC(=O)c1cc[n+]([O-])cc1 | n | x | x | x | x | n | x
O=C(O)C1Sc2[nH]c(=O)sc2C2c3cc(Br)ccc3OC(=O)C12 (configuration not stated) | 54 | x | n | 38 | 45 | n | n
Cc1ccnc(Nc2cccnc2)n1 | x | x | x | x | x | n | x
S=c1[nH]nc(C2CCCCC2)n1/N=C/c1cccc(Cl)c1Cl | x | n | x | x | x | n | x
COc1ccc(NC2=Nc3ccccc3N3C2=Nc2c(c(C)nn2-c2ccc(C)cc2)C3c2cccnc2)cc1 (configuration not stated) | n | x | n | n | n | n | x
COc1ccc(C(=O)NC(=S)Nc2ccc(CN3CCOCC3)cc2)cc1 | 64 | n | n | n | n | n | n
O=C(OC(C(=O)Nc1ccc(Cl)c(C(F)(F)F)c1)c1ccccc1)C1=COCCO1 (configuration not stated) | 45 | n | n | n | n | n | n
CC(C)=CCc1cc([C@@H]2CC(=O)c3ccc(O)c(CC=C(C)C)c3O2)ccc1O | 43 | n | x | n | n | n | n
COc1ccc(CCN2C(=S)N(C)C(=O)C2CC(=O)Nc2ccc(F)cc2)cc1 (configuration not stated) | 61 | n | n | n | n | n | n
O=c1c2cccc(Cl)c2nc2n1Cc1ccccc1-2 | 42 | n | n | n | n | n | n
CC(Nc1cccc2ccccc12)C(=O)N/N=C/c1ccc([N+](=O)[O-])cc1 (configuration not stated) | n | n | n | n | n | n | x
Cc1cccc(C)c1NC(=O)COC(=O)/C=C/c1ccc(S(=O)(=O)N2CCOCC2)cc1 | n | x | x | x | x | n | x
COc1ccc(NC(=O)c2cc(=O)c3ccccc3o2)cn1 | 41 | n | n | 44 | 48 | n | n
CN(C)S(=O)(=O)c1cc(NC(=O)CN2CCCc3ccccc32)ccc1Cl | n | n | n | n | n | n | x
Cc1ccc(C2c3sc(=O)[nH]c3SC3C(=O)NC(=O)C32)cc1 (configuration not stated) | 54 | -46 | n | n | n | n | n
CC(=O)[C@@H]1[C@@H]2C(=O)N(C3CCCCC3)C(=O)[C@@H]2C2c3ccccc3C=CN21 (some centres not stated) | 32 | n | n | n | n | x | 37
CN=C1S/C(=C/c2cn(CC(=O)OC)c3ccccc23)C(=O)N1C | n | n | n | n | n | n | x
COc1cccc(-c2nnc(NC(=O)C(C)C)o2)c1 | 37 | n | n | 47 | 50 | n | n
Cc1sc2nc(C(C)(C)C)oc(=O)c2c1C | 117 | n | n | n | n | n | n
Cc1c(C(=O)N2CCC3(CC2)CC(=O)c2ccccc2O3)cccc1[N+](=O)[O-] | 44 | n | x | n | n | n | n
Nc1nc(-c2ccccc2)c(N=Nc2ccccc2Cl)s1 | 159 | n | n | n | n | n | n
SMILES | GLD-1 RNA inh | MEX-5 binding | EBV gp42 inh | Bcl-xL primary | MCL1-BIM inh | E coli Lon inh | GLD1 RNA confirm
O=C(CSc1ccc2nnc(CCNC(=O)c3ccccc3)n2n1)Nc1ccc(F)cc1F | n | n | x | n | n | n | x
Cc1cccn2c(=O)c(/C=C(\C#N)S(=O)(=O)c3ccccc3)c(N3CCN(C)CC3)nc12 | n | n | n | n | n | n | x
CC1NC(=O)c2cc3ccccc3cc2-n2c1nc1ccc(F)cc1c2=O (configuration not stated) | x | x | x | x | x | n | x
COc1ccc2[nH]cc(CCNC(=O)c3ccccc3Cl)c2c1 | 33 | n | x | 47 | 52 | n | n
CCCCN(C=O)c1c(CC)nc2ccc(C(=O)NCCOc3ccc(OC)cc3)cn12 | x | x | x | x | x | n | x
CCCn1c(N)c(N(CCOC)C(=O)c2ccc([N+](=O)[O-])cc2Cl)c(=O)[nH]c1=O | n | n | x | n | n | n | x
COCCn1c(CN2CCN(c3ccccc3)CC2)nc2c1c(=O)n(C)c(=O)n2C | 33 | n | x | n | n | n | n
COC(=O)c1c(C)[nH]c(C=O)c1-c1ccccc1 | n | x | n | n | n | n | x
NNC(=O)c1cc(C23CC4CC(CC(C4)C2)C3)nc2ccccc12 | 60 | n | x | n | n | n | n
Cc1ccc(NS(=O)(=O)c2cc3c4c(cccc4c2)C(=O)NC3=O)cc1 | n | n | n | n | n | n | x
Cc1ccc(-c2csc(N3CCN(CCCn4c(C(F)(F)F)nc5ccccc54)CC3)n2)cc1 | 40 | n | x | n | n | n | n
COc1cc2c(c(OC)c1OC)C(=O)CO2 | x | x | x | x | x | n | x
Cn1c(=O)c2cc(NCc3ccccc3)nnc2n(C)c1=O | 32 | n | n | 46 | 44 | n | n
COC(=O)CP(=O)(c1ccccc1)c1ccccc1 | 39 | n | n | 32 | n | n | n
COc1cc(OC)c2c(-c3cccc(-c4ccc(F)c(Cl)c4)c3)cc(=O)oc2c1 | x | x | x | x | x | n | x
CC[C@]12CCCN3CCc4c(n(c5ccccc45)[C@](O)(C(=O)OC)C1)[C@@H]32 | n | x | x | n | n | n | x
N#CCCC(CCC#N)C1=NCCc2ccccc21 | n | n | n | n | n | n | x
CCOc1ccc(S(=O)(=O)Nc2nc3ccc(OC)cc3s2)cc1 | 39 | n | n | n | n | n | n
CCOC(=O)c1nn(-c2ccccc2)c(=O)cc1OCC(=O)Nc1ccccc1OCC | n | n | x | n | n | n | x
Cc1ccc(C)c(N(CC(=O)NC2CCCC2)C(=O)c2csnn2)c1 | n | n | x | n | n | n | x
Cc1ccc(S(=O)(=O)CCC(=O)OCC(=O)c2cc(C)n(C)c2C)cc1 | n | x | x | n | n | n | x
C=CCn1c(CCNC(=O)c2cccs2)nnc1SCC(=O)c1ccc(Cl)cc1 | 86 | n | n | n | n | n | n
